From the supplement of paper PMC11417369
± gives the standard deviation of the averaged measurements. The full ranking holds about 25,000 sequences; the median of “ln(normalized median fluorescence intensity)” is about 8.9, and the highest 2% start at about 10. The full list was thinned out, with the highest values kept by preference.

system: PfAP2-LT AP2 domain (GST-tagged); assay: gcPBM binding intensity (ln(normalized median fluorescence intensity)); higher = stronger DNA binding
Summary of the method: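 Binding of GST-tagged P. falciparum DNA-binding domains, expressed in E. coli and used at about 25 μg on average, was carried out for 1 h in 1× PBS containing 1% milk, 0.2 mg/ml BSA, 0.5% salmon testes DNA and 0.03% Triton X-100. The target was an Agilent 4 × 180k array of primer-extended double-stranded 36-bp intergenic genomic probes plus negative controls, read with Alexa488 anti-GST antibody at 488 nm. Binding intensity is the highest Masliner-normalised natural-log median intensity across replicate spots of either probe orientation.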

| Sequence | gcPBM binding intensity (ln) |
| --- | --- |
| AAAAGATAATTATGCACACACACACCCCCACCCAAC [CACACA_site2570] | 10.38 ± 0.064 |
| TTAAAAAAATATAATACACACCAAAAATATGCACAT [CACACA_site5209] | 9.03 ± 0.38 |
| CGTGGGAGCGGACACACACACACACCCATATATATA [CACACA_site4340] | 9.86 ± 0.41 |
| TATATTATTTTATATTGTACATACCAAATATTATAT [XGTACX_site1693] | 8.68 ± 0.41 |
| ATTATGCACGGACACACACACACACCCCTAAAAAAT [CACACA_site5426] | 10.1 ± 0.32 |
| TGATAAGAAAAAGACTTTTCCTTCTTACTTTCTATG [CACACA_negctrl_site782] | 8.55 ± 0.59 |
| TATATAAATAGATACACACATACATACATACATACA [CACACA_site260] | 9.61 ± 0.37 |
| CATATACATAGACACACACACACATAAATAAATATA [CACACA_site6749] | 9.91 ± 0.33 |
| AGATCATAATATTATACACACATTATATATCTGTAA [CACACA_site4925] | 9.14 ± 0.26 |
| GGGTATATATTATTATGTACACATGTATAAAATAAG [XGTACX_site2633] | 8.8 ± 0.52 |
| AATTAAATGATTTATACATGCATATAAATATAAATA [TGCATGCA_site579] | 8.71 ± 0.43 |
| ATGTTACACCGACACACACACATAAAAAAACAAAAA [CACACA_site5750] | 9.61 ± 0.42 |
| ATGATTTATTATTATACACACAAAAAAAAAAAAGGA [CACACA_site264] | 8.84 ± 0.42 |
| AATAATTGTTAAAGCTGTACAATACTTATATAAGAA [XGTACX_site5729] | 8.77 ± 0.45 |
| AAAAGGAACAGACACACACACATATATAAATATGTA [CACACA_site7656] | 9.8 ± 0.42 |
| CATACATACAGACACACACACATATAAATACATACA [CACACA_site6533] | 9.88 ± 0.35 |
| TACCTATACAGACACACACACACACGCCCACAAAAA [CACACA_site6375] | 10.2 ± 0.37 |
| TATTTTTTAAAAATGGGTACACATAAATAAATAAAT [XGTACX_site7643] | 8.58 ± 0.45 |
| ATTTTTTTTTTTACAGTGGAACCATATTTGCTCATT [CACACA_negctrl_site940] | 8.82 ± 0.51 |
| AAAAAAAAAAGACACACACACACATACACATACATA [CACACA_site7362] | 9.97 ± 0.071 |
| ATAAAAAGGAGACACACACACACACGCATATTTATA [CACACA_site6551] | 10.3 ± 0.26 |
| ATAACATATTTCTTTTGTACTCAAAATAAAATTAAT [XGTACX_site2479] | 8.37 ± 0.4 |
| AAAAAAAAAAAAAAAGCACACATCATATTTTAATTC [CACACA_site9109] | 8.87 ± 0.28 |
| AAAAAAAAAAAAAAAACACACACATATATATAATAT [CACACA_site9038] | 9.3 ± 0.41 |

| Sequence | gcPBM binding intensity (ln) |
| --- | --- |
| CTATAAAAATATAATTGTACAAATTTTTATATCTTA [XGTACX_site7722] | 8.35 ± 0.45 |
| AATGGTCTTTTCAACACACGTACATAAAAATATTAT [CACACA_site2571] | 8.79 ± 0.44 |
| TATACAGATATATATACACACATATATATAAATACA [CACACA_site4383] | 9.24 ± 0.39 |
| TTTAAAAAAAAAAAAAAAAATTCTACATGTAATTTA [CACACA_negctrl_site1205] | 7.96 ± 0.41 |
| AAAAAAAAAAAAAACACACACACAAAAAAAAATATA [CACACA_site1104] | 9.68 ± 0.35 |
| AACAAACACAGACACACACACACACTAATATGATTA [CACACA_site8770] | 10.2 ± 0.45 |
| AAACTTGACGAACACACACACACATATATAAAAAAA [CACACA_site6494] | 10.1 ± 0.4 |
| TTTTAAGTTTTTGAATGTACGTAATTTGTAAATTCT [XGTACX_site2448] | 8.49 ± 0.47 |
| TTTTTTTAATGATATTGTACATTAATAAAAAATATG [XGTACX_site1719] | 8.12 ± 0.59 |
| TACAGACAGAAATGCACACACATATATATATATATA [CACACA_site2283] | 10.2 |
| GTGGAACGTATATTTTCACACACTCTCAAAAGTACA [CACACA_site8722] | 8.93 ± 0.47 |
| TATATACAAAATGCCTGTACATATATATTTATTTAT [XGTACX_site761] | 8.85 ± 0.35 |
| CATTTTGTAAGATATGCACACATGGATCATATTTTA [CACACA_site423] | 8.95 ± 0.34 |
| AAAAATATTTTGGTTTGTACATATATTTTTACAATA [XGTACX_site8691] | 8.61 ± 0.34 |
| TAAAAATATAAAACATGTACATATATGCATATATTT [XGTACX_site8093] | 8.86 ± 0.48 |
| TTATTACATAACAATATACACACTATTGATTAAAGA [CACACA_site2933] | 8.68 ± 0.39 |
| CACACGCACGGACACACACACAAAAAAAAAAAGAAA [CACACA_site6378] | 9.34 ± 0.58 |
| CAAAAAATGAAACACACACACACACCCATAAATAAA [CACACA_site1231] | 10.12 ± 0.035 |
| ACCATGAAAATATTATGTACATATGTATTATATATA [XGTACX_site408] | 8.87 ± 0.33 |
| TAATTATGCAGACACACACACACACCCAACTAAAAA [CACACA_site2569] | 9.96 ± 0.23 |
| CTAATGATCATATATACACACACACTAATAAAAAAA [CACACA_site9329] | 9.64 ± 0.14 |
| TCTAACATATAATATTCACACACATATATATATTAT [CACACA_site8236] | 9.21 ± 0.43 |
| TTTATATTGATATATACACACATATACATCCTATTT [CACACA_site7442] | 9.11 ± 0.42 |
| ACCTGAAGAGTCAAACGTACAAATATTATAAAATGA [XGTACX_site3188] | 8.77 ± 0.59 |

| Sequence | gcPBM binding intensity (ln) |
| --- | --- |
| GGTATACACAAGTATACACACATATAAATATAAATA [CACACA_site7511] | 9.16 ± 0.49 |
| AAGAAAAGCATAGATGCACACATATATATATATATA [CACACA_site8675] | 10.2 ± 0.32 |
| TTTTTTTTTTTTTGATGTACTTATTTAATAAGATAT [XGTACX_site376] | 8.38 ± 0.47 |
| GGACTATACAGTTATACACACACATATATATATAAT [CACACA_site7991] | 9.6 ± 0.4 |
| TAGAATAATCCTTACACACACACACCCACGAATAAA [CACACA_site483] | 10.1 ± 0.2 |
| AAAACAAACAGACACACACACATATATATATATATA [CACACA_site3655] | 10.4 ± 0.24 |
| TAGAATATCCCCTACACACCCAAATAATTTACAAAT [CACACA_site4825] | 9.3 ± 0.35 |
| ATAAGAAAAGGACACACACACAAAAAAAAAAAAAAA [CACACA_site7351] | 9.48 ± 0.51 |
| TAAACAAATAAATAAACACACAATATATGTATATAT [CACACA_site3803] | 9.05 ± 0.38 |
| TTTGCTTCGATATATTCACACATTTTTTTTCTTATT [CACACA_site4499] | 8.91 ± 0.46 |
| CTTCATAAAAATTGCACACATATAATAATGTACATA [CACACA_site2212] | 8.96 ± 0.36 |
| GCTATAAATACAGACGCACACATATACATACAGATA [CACACA_site5778] | 9.33 ± 0.42 |
| GTTATAGAAGCATTCACACACACACCCACATACACA [CACACA_site1465] | 10.1 ± 0.11 |
| TACACATACACATACACACGCATAGAAACATACGAA [CACACA_site2137] | 9.48 ± 0.33 |
| ACATATATATAATATATATTTTTCGTGTGGTGTCAC [CACACA_negctrl_site543] | 8.84 ± 0.42 |
| AGATATAAGAAAAGCACACACACACCCAAAAAAAAA [CACACA_site2826] | 10.2 ± 0.18 |
| AAAAAAAAAAGAAACACACACATATATATATAGAAT [CACACA_site1777] | 9.44 ± 0.39 |
| AAAAAAAAAAGACACACACACACACGCATATACATA [CACACA_site7289] | 10.18 ± 0.05 |
| TGAATAAATATATATACACACATATATGTATATATT [CACACA_site1642] | 8.95 ± 0.37 |
| TTAAAAAATCACAACACACACACACGCAAAAAAAAA [CACACA_site6793] | 10.1 ± 0.21 |
| CATATAATTATTTTCACACATATAACTACATCTATA [CACACA_site5915] | 8.82 ± 0.43 |
| TACACGCAGAAACACACACACACACCCATATATATA [CACACA_site637] | 10.1 ± 0.28 |
| ATATATATATGTGGATGTACATATATCTCTTATTAT [XGTACX_site1748] | 9.05 ± 0.42 |
| TTAAATGGAAAAATATGTACATATATATATATATTT [XGTACX_site2286] | 8.84 ± 0.35 |

| Sequence | gcPBM binding intensity (ln) |
| --- | --- |
| ATTTTTTTTGTTTATTCTTATGTGGTTATTAAATTA [CACACA_negctrl_site1000] | 8.72 ± 0.52 |
| AAAAAAAAAAAAAAAACACACATATATATATATATA [CACACA_site2436] | 10.095 ± 0.0071 |
| AATATTCTATATGATACATGCATGATGGAATAAAAA [TGCATGCA_site980] | 8.93 ± 0.3 |
| TGATAATAAGCATACACACACACACTAGAAAAAAAA [CACACA_site4558] | 10.1 ± 0.38 |
| TTTTGCAAATATTACTGTACACAATCTCATATAATT [XGTACX_site2584] | 8.81 ± 0.35 |
| ATAATCCACAAGCACACACACACACCCATATATATA [CACACA_site1268] | 10.1 ± 0.35 |
| CATATACATAAACACACACACACATAAATAAATATA [CACACA_site4864] | 10 ± 0.13 |
| CATATATAAATATATACACACATACATACATACATA [CACACA_site5988] | 9.36 ± 0.4 |
| CATACATACAAACACACACACATATATATATATATA [CACACA_site43] | 10.16 ± 0.042 |
| TAAAATGAATAAAATTGTACTTAATAATATTTTAAA [XGTACX_site5532] | 8.23 ± 0.57 |
| AAATAAAGCACACCGACACACACATATATATATATA [CACACA_site8256] | 10.03 ± 0.057 |
| TAAACAGACATACATACACACATACATACAGACATA [CACACA_site6997] | 9.61 ± 0.37 |
| TTTTCTATATAGTGTTGTACATTATTGTGTAAAAAT [XGTACX_site3223] | 8.7 ± 0.46 |
| AACAAATACAGACACACACACACACCCAAAAAAAAA [CACACA_site515] | 10.2 ± 0.26 |
| AAATAAATAAAAAACACACACAAATAAATAAATATA [CACACA_site2249] | 9.46 ± 0.39 |
| AAAAAAAAAAAAAACACACACACACCCATACCCATA [CACACA_site5577] | 10.215 ± 0.0071 |
| TTAATACCCAGACACACACACACAAAATAAAATACA [CACACA_site7968] | 10.1 ± 0.48 |
| CACAGACACGGACACACACACACACCCATATATATA [CACACA_site4354] | 10.1 ± 0.32 |
| TATTAATCCTTTTGCTTGGAAACATTCAAAAGGAAG [CACACA_negctrl_site1129] | 8.18 ± 0.41 |
| TTTTCTTCATAAATGCTGCACTGGTTTAAGCATGAT | 8.6 ± 0.46 |
| AAAAAAAAATTAAAAACACACATATATATATATATA [CACACA_site1580] | 9.73 ± 0.014 |
| CATATGTATATGACTACACACAAGGGTGTACATATA [CACACA_site1164] | 9.2 ± 0.38 |
